Results filed as inconclusive are left out. Calls of active or inactive are those of the source. The call rests on the fitted dose curve; in most records, active means well fitted inhibition curve with a large enough effect; inconclusive means small, poorly fitted or top-dose-only effect; inactive means flat fitted curve, though single readings scatter.
Key:
[1] = qHTS profiling for inhibitors of Plasmodium falciparum proliferation (AID 504749); further: nearly all actives have a fitted effect of over 60% in size;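 on activity, negative = inhibition: 0% = DMSO vehicle and full inhibition = artemisinin control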; conditions: P. falciparum in erythrocytes, SYBR Green DNA, 72 h, at 28.7 µM (top of the series)
How it was run: (§1)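 SYBR Green fluorescence of parasite DNA, read after lysis and overnight dark incubation, measured growth over 72 h in erythrocyte culture at 0.3% parasitemia and 2.5% hematocrit. Data normalised to DMSO and 0.29 uM artemisinin, with plate-drift correction.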

3D7 = assay: as above; conditions: P. falciparum in erythrocytes, SYBR Green DNA, 72 h; series mostly up to 28.7 µM
How it was run: as §1

7G8 = assay: as above; conditions: P. falciparum in erythrocytes, SYBR Green DNA, 72 h; series mostly up to 28.7 µM
How it was run: as §1

AA1029 = assay: as above; conditions: P. falciparum in erythrocytes, SYBR Green DNA, 72 h; series mostly up to 28.7 µM
How it was run: as §1

AS120 = assay: as above; conditions: P. falciparum in erythrocytes, SYBR Green DNA, 72 h; series mostly up to 28.7 µM
How it was run: as §1

ATS189 = assay: as above; conditions: P. falciparum in erythrocytes, SYBR Green DNA, 72 h; series mostly up to 28.7 µM
How it was run: as §1

ATS95 = assay: as above; conditions: P. falciparum in erythrocytes, SYBR Green DNA, 72 h; series mostly up to 28.7 µM
How it was run: as §1

C2A = assay: as above; conditions: P. falciparum in erythrocytes, SYBR Green DNA, 72 h; series mostly up to 28.7 µM
How it was run: as §1

CP185 = assay: as above; conditions: P. falciparum in erythrocytes, SYBR Green DNA, 72 h; series mostly up to 28.7 µM
How it was run: as §1

CP191 = assay: as above; conditions: P. falciparum in erythrocytes, SYBR Green DNA, 72 h; series mostly up to 28.7 µM
How it was run: as §1
Potency means the concentration at half of the fitted maximal effect.

C[N+](C)(C)CCCCCC[N+](C)(C)C
inactive: activity, negative = inhibition ([1]; parasite line A) 4.23% | activity, negative = inhibition ([1]; parasite line B) 5.66% | outcome (3D7) | Potency (7G8) | outcome (AA1029) | Potency (AS120) | Potency (ATS189) | outcome (ATS95) | outcome (C2A) | outcome (CP185) | Potency (CP191)

NCCS
inactive: activity, negative = inhibition ([1]; parasite line A) 9.12% | activity, negative = inhibition ([1]; parasite line B) 7.21% | outcome (3D7) | Potency (7G8) | outcome (AA1029) | Potency (AS120) | Potency (ATS189) | outcome (ATS95) | outcome (C2A) | outcome (CP185) | Potency (CP191)

O=C1Nc2ccc(Cl)cc2C(C#CC2CC2)(C(F)(F)F)O1 (centres undefined)
active: Potency (7G8) 11.2 µM
inactive: activity, negative = inhibition ([1]; parasite line A) -18.6% | activity, negative = inhibition ([1]; parasite line B) 0.376% | outcome (3D7) | outcome (AA1029) | Potency (ATS189) | outcome (ATS95) | outcome (C2A) | outcome (CP185) | Potency (CP191)

CCCNC(=O)NS(=O)(=O)c1ccc(Cl)cc1
inactive: activity, negative = inhibition ([1]; parasite line A) 14.4% | activity, negative = inhibition ([1]; parasite line B) 10.3% | outcome (3D7) | Potency (7G8) | outcome (AA1029) | Potency (AS120) | Potency (ATS189) | outcome (ATS95) | outcome (C2A) | outcome (CP185) | Potency (CP191)

CC(=O)N[C@@H](CS)C(=O)O
inactive: activity, negative = inhibition ([1]; parasite line A) -3.7% | activity, negative = inhibition ([1]; parasite line B) 16.4% | outcome (3D7) | Potency (7G8) | outcome (AA1029) | Potency (AS120) | Potency (ATS189) | outcome (ATS95) | outcome (C2A) | outcome (CP185) | Potency (CP191)

CN(C)CCC(c1ccccc1)c1ccccn1 (centres undefined)
active: Potency (7G8) 5.62 µM
inactive: activity, negative = inhibition ([1]; parasite line A) 8.91% | activity, negative = inhibition ([1]; parasite line B) 5.22% | outcome (3D7) | Potency (AS120) | Potency (ATS189) | outcome (C2A) | Potency (CP191)

CCN(CC)CCNC(=O)c1ccc(N)cc1
inactive: activity, negative = inhibition ([1]; parasite line A) 6.98% | activity, negative = inhibition ([1]; parasite line B) 5.88% | outcome (3D7) | Potency (7G8) | outcome (AA1029) | Potency (AS120) | Potency (ATS189) | outcome (ATS95) | outcome (C2A) | outcome (CP185) | Potency (CP191)

CCCCC1C(=O)N(c2ccccc2)N(c2ccccc2)C1=O
inactive: Potency (7G8)

From PubChem BioAssay (NCATS)
